# Columns and labels:
# [1] = molecular target: Tyrosine-protein kinase CSK (Homo sapiens) (UniProt P41240); settings: at 1 µM;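 note: each value is an averaged inhibition reading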
# [2] = molecular target: T1, Discoidin domain-containing receptor 2 (Homo sapiens) (UniProt Q16832); settings: at 0.1 µM
# T1 sequence (whole entry): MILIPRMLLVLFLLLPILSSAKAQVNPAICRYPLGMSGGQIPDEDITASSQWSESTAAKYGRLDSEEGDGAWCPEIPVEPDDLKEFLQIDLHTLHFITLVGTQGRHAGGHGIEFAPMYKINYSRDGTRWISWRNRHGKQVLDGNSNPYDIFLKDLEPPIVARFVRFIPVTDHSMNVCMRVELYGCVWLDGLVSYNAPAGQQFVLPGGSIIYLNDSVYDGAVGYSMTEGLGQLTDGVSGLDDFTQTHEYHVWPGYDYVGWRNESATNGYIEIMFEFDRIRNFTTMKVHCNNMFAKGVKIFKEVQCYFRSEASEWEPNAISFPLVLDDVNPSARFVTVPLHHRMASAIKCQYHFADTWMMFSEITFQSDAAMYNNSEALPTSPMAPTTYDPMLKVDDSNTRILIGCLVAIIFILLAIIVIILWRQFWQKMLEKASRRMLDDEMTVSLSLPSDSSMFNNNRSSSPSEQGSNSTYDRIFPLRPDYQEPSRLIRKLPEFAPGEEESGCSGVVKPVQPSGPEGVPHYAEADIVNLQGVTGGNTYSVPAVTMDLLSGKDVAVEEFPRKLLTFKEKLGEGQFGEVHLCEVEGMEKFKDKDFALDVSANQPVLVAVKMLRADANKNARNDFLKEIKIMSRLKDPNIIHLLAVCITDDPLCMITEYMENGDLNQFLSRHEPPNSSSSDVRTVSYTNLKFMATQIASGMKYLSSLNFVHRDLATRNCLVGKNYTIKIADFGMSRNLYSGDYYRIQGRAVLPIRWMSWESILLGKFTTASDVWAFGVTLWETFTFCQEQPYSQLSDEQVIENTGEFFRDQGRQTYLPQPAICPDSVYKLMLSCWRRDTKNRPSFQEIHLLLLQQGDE
# [3] = molecular target: T1, Discoidin domain-containing receptor 2 (Homo sapiens); settings: at 1 µM
# [4] = molecular target: Epidermal growth factor receptor (Homo sapiens) (UniProt P00533); settings: at 0.1 µM
# [5] = molecular target: Epidermal growth factor receptor (Homo sapiens) (UniProt P00533); settings: at 1 µM
# [6] = test system: Epidermal growth factor receptor (Homo sapiens), P00533 [L858R]; settings: at 0.1 µM
# [7] = test system: Epidermal growth factor receptor (Homo sapiens), P00533 [L858R]; settings: at 1 µM
# [8] = test system: Epidermal growth factor receptor (Homo sapiens), P00533 [L861Q]; settings: at 0.1 µM
# [9] = test system: Epidermal growth factor receptor (Homo sapiens), P00533 [L861Q]; settings: at 1 µM
# [10] = test system: Epidermal growth factor receptor (Homo sapiens), P00533 [T790M]; settings: at 0.1 µM
# Epidermal growth factor receptor (Homo sapiens), P00533 [T790M], sequence (P00533 whole entry T790M): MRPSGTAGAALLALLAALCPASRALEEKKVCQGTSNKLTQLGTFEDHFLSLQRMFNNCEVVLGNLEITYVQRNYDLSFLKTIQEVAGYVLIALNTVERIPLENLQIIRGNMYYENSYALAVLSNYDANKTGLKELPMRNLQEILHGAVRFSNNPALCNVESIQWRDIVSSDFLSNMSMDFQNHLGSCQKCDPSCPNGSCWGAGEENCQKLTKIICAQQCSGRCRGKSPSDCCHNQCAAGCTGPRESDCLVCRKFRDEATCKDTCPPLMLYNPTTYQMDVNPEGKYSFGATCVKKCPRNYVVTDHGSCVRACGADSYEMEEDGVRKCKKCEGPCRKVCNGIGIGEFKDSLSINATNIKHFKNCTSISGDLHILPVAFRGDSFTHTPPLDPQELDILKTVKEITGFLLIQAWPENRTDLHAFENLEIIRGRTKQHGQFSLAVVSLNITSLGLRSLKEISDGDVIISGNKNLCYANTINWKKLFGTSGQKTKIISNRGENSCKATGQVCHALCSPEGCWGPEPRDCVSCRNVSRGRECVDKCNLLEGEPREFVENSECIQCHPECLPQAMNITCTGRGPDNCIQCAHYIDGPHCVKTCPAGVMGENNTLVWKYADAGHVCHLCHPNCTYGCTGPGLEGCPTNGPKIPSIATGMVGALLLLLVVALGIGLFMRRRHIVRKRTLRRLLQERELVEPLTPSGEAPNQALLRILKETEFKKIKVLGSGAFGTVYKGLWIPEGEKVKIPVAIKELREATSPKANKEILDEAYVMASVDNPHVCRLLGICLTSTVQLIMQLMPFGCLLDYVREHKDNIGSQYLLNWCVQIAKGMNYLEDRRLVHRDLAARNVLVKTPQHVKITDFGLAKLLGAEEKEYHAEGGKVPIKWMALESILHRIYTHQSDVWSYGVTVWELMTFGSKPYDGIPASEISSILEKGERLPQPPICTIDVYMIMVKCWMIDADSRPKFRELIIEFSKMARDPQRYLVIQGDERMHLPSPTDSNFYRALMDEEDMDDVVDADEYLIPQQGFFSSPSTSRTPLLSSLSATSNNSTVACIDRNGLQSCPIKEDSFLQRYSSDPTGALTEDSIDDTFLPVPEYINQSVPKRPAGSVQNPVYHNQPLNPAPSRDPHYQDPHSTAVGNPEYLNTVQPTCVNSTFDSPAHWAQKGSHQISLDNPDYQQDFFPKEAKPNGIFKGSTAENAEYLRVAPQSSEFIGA
# [11] = test system: Epidermal growth factor receptor (Homo sapiens), P00533 [T790M]; settings: at 1 µM
# [12] = test system: Epidermal growth factor receptor (Homo sapiens), P00533 [L858R,T790M]; settings: at 0.1 µM
# Epidermal growth factor receptor (Homo sapiens), P00533 [L858R,T790M], sequence (P00533 whole entry T790M/L858R, looked up): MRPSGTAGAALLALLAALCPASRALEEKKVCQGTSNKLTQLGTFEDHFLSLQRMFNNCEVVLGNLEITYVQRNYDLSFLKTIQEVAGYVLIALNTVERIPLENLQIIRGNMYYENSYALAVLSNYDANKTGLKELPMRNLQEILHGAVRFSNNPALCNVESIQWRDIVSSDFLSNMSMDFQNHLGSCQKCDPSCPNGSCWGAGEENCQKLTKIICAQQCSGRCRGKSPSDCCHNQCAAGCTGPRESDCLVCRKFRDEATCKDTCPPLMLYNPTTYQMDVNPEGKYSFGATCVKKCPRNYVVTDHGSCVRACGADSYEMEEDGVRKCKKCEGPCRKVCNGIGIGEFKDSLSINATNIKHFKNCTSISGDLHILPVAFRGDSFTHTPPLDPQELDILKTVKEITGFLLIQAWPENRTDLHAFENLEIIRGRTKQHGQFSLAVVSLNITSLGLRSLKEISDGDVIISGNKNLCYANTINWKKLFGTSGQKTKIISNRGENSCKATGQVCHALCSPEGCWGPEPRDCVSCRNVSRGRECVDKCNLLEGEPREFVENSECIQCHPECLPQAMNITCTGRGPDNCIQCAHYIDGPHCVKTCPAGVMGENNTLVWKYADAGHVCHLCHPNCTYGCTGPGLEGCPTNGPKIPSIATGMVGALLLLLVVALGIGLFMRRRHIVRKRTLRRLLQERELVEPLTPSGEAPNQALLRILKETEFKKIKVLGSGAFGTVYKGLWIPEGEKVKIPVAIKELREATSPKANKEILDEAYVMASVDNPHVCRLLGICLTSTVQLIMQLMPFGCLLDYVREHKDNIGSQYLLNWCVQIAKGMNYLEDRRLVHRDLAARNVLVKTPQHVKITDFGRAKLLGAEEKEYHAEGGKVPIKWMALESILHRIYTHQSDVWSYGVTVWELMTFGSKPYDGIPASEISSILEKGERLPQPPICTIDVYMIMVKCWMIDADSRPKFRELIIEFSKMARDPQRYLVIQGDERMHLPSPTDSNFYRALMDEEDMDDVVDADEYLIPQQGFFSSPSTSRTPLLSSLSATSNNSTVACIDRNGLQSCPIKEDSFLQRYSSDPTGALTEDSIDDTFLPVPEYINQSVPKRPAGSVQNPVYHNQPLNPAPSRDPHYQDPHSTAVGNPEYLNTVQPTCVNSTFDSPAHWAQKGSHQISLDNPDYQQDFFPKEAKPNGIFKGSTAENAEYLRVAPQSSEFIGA
# [13] = test system: Epidermal growth factor receptor (Homo sapiens), P00533 [L858R,T790M]; settings: at 1 µM
# [14] = molecular target: Ephrin type-A receptor 2 (Homo sapiens) (UniProt P29317); settings: at 0.1 µM
# Ephrin type-A receptor 2 (Homo sapiens), sequence (P29317 whole entry): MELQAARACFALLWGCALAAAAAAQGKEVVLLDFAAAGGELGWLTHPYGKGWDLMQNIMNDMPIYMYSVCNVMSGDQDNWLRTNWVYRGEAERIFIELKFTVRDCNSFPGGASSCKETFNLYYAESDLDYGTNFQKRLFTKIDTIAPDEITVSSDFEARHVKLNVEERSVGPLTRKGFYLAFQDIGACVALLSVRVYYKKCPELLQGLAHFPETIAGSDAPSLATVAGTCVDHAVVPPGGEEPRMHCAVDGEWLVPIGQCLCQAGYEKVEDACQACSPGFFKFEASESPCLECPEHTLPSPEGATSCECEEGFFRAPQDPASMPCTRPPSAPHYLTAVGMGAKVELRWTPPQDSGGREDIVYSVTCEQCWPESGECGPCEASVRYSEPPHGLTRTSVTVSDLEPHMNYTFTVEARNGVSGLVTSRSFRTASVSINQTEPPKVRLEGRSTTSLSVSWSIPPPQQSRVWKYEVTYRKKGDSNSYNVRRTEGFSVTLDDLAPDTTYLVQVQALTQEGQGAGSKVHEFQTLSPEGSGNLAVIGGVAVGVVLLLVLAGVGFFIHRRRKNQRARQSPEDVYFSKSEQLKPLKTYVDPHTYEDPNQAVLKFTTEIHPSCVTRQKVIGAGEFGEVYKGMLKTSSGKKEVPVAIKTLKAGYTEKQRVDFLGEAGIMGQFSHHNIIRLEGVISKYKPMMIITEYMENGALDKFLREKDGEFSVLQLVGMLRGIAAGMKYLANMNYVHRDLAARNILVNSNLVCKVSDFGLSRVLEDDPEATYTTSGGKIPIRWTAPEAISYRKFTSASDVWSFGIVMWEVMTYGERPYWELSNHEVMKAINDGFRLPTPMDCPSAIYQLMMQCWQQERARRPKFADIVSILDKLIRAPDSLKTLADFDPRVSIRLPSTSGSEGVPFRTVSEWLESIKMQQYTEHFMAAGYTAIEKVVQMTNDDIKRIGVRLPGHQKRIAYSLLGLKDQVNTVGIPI
# [15] = molecular target: Ephrin type-A receptor 2 (Homo sapiens) (UniProt P29317); settings: at 1 µM
# [16] = molecular target: T2, Ephrin type-A receptor 3 (Homo sapiens) (UniProt P29320); settings: at 0.1 µM
# T2 sequence (whole entry): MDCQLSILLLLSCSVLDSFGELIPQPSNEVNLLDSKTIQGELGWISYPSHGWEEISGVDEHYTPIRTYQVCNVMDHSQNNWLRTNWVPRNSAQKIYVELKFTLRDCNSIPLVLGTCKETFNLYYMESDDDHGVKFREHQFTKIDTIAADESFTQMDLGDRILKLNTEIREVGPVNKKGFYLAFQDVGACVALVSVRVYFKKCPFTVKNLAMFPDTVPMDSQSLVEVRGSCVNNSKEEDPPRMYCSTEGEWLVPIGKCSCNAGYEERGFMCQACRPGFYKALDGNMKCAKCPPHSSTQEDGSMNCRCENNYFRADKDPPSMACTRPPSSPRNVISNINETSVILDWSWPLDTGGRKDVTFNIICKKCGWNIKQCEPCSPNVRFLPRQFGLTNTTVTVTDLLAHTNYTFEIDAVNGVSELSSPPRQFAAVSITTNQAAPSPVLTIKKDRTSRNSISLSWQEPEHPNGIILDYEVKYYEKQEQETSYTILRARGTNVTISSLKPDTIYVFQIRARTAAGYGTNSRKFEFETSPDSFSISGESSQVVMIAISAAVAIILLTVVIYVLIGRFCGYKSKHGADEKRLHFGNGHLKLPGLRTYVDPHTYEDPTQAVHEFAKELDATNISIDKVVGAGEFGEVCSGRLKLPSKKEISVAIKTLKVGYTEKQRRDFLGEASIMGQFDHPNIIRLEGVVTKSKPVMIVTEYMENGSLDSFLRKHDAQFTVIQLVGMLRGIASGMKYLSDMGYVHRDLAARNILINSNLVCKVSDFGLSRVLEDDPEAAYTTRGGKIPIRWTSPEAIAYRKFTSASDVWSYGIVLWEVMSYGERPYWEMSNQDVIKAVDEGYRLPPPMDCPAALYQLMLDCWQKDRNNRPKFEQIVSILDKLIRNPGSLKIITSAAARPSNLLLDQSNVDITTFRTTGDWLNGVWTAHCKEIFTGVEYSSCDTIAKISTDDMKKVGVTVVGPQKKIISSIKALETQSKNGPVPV
# [17] = molecular target: T2, Ephrin type-A receptor 3 (Homo sapiens); settings: at 1 µM
# [18] = molecular target: Ephrin type-A receptor 4 (Homo sapiens) (UniProt P54764); settings: at 0.1 µM
# Ephrin type-A receptor 4 (Homo sapiens), sequence (P54764 whole entry): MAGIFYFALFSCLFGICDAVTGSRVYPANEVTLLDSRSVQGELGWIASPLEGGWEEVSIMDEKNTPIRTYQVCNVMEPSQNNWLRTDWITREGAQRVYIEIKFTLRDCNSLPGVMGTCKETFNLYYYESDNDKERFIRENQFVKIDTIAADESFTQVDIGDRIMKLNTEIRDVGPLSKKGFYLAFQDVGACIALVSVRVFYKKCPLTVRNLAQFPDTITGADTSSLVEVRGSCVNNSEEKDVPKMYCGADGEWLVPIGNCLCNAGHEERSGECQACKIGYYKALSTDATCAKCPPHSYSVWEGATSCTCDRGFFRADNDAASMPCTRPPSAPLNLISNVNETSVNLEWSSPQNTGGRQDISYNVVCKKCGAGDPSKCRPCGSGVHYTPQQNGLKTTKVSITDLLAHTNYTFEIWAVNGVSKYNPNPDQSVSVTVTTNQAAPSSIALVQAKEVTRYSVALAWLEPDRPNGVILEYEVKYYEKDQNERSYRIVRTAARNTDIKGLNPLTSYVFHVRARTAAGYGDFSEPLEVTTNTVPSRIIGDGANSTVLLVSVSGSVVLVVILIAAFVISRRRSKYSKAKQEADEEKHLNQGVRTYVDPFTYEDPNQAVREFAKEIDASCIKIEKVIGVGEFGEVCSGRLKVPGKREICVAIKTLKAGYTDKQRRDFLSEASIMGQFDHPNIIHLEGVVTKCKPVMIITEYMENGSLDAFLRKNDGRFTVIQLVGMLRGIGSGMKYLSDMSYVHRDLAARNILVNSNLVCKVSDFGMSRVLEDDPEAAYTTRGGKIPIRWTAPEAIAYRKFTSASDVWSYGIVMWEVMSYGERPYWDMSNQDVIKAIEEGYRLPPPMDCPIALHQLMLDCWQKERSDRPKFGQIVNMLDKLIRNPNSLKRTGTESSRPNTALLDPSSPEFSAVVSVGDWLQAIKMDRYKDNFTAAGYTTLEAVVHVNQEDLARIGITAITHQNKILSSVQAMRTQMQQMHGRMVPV
# [19] = molecular target: Ephrin type-A receptor 4 (Homo sapiens) (UniProt P54764); settings: at 1 µM
# [20] = molecular target: T3, Ephrin type-B receptor 2 (Homo sapiens) (UniProt P29323); settings: at 0.1 µM;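 note: reported as mean inhibition of EPHB2, from the GSK PKIS dataset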
# T3 sequence (whole entry): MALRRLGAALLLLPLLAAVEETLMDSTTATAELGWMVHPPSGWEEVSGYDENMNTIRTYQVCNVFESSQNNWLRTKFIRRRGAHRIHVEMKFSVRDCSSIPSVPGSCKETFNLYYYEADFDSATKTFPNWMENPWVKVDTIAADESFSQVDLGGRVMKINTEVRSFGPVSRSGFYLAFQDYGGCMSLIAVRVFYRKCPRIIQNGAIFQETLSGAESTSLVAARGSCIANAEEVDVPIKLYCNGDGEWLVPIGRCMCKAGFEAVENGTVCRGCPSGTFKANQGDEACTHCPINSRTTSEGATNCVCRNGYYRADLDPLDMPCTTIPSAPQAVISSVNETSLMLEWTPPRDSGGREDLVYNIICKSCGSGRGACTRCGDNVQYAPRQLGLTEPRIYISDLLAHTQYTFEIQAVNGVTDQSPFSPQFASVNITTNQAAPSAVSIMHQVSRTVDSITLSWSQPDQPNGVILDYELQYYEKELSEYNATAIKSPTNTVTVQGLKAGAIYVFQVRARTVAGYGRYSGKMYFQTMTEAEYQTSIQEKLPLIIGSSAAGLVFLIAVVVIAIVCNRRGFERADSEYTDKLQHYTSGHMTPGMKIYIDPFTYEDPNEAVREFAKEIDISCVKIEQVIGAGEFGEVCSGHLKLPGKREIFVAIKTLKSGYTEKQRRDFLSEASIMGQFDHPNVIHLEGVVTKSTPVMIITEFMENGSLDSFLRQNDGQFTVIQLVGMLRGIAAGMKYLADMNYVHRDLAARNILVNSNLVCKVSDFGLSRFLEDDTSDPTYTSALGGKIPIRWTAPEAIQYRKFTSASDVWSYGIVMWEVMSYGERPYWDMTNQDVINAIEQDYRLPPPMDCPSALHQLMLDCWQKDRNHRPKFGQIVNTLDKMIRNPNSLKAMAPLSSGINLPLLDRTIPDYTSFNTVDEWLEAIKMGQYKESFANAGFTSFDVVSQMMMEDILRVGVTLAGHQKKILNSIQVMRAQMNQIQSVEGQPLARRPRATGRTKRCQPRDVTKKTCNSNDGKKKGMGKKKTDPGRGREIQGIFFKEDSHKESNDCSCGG
# Tyrosine-protein kinase CSK (Homo sapiens), sequence (P41240 2-450 limits assumed): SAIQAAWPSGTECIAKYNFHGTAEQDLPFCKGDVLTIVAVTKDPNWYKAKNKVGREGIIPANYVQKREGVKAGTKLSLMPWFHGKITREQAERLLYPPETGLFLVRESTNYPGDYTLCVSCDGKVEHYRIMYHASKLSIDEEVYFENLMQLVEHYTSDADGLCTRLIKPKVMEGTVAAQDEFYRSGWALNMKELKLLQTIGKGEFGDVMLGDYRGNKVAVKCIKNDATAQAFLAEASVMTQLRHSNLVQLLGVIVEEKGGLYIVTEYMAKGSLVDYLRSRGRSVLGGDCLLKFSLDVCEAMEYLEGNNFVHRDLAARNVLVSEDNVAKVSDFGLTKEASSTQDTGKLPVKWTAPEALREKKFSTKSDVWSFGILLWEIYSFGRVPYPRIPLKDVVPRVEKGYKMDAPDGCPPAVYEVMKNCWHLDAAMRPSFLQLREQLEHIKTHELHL
Structure (SMILES),inhibition [1] [%],inhibition [2] [%],inhibition [3] [%],inhibition [4] [%],inhibition [5] [%],inhibition [6] [%],inhibition [7] [%],inhibition [8] [%],inhibition [9] [%],inhibition [10] [%],inhibition [11] [%],inhibition [12] [%],inhibition [13] [%],inhibition [14] [%],inhibition [15] [%],inhibition [16] [%],inhibition [17] [%],inhibition [18] [%],inhibition [19] [%],inhibition [20] [%]
Nc1nonc1-c1nc2cnccc2n1C1CCCCC1,-6.81,0.11,1.77,1.9,7.55,0.62,0.1,-0.81,-3.23,-2.97,-2.94,-0.65,-0.53,-4.45,-4.85,-7.25,-1.98,-4.61,-3.51,-7.08
CCn1c(-c2nonc2N)nc2c(C#CC(C)(C)O)ncc(OC[C@@H]3CCCN3)c21,-0.82,1.15,2.67,-1.23,1.8,-0.72,2.58,-0.11,-1.31,-0.72,-0.11,4.31,-0.19,1.83,0.02,0.32,-1.12,-0.1,2.58,-7.23
COc1cc(C=NNc2ncnc3c2cnn3Cc2ccccc2)ccc1O,2.56,-0.76,5.7,22.5,66.8,64.3,75.5,23.4,30.6,-3.01,-3.25,-1.62,-0.48,15.6,32.4,-4.93,3.27,6.93,21.7,-3.14
COc1cccc(-n2ncc3c(N/N=C/c4ccncc4)ncnc32)c1,16.8,2.12,9.37,3.52,28.8,20.7,73.3,7.71,35.5,2.99,5.66,3.61,8.8,3.25,15.8,5.89,6.97,11.1,35.5,8.96
COc1cccc(COc2cc(-n3cnc4ccccc43)sc2C(N)=O)c1,0.56,-1.78,-0.4,-1.6,1.95,-4.25,2.72,-1.17,-0.04,-1.14,-0.01,-1.88,-1.62,1.52,1.85,2.67,-0.49,-0.79,3.39,-2.9
Fc1ccc(-c2ncn(C3CCNCC3)c2-c2ccnc(Oc3ccccc3)n2)cc1,3.34,1.18,1.96,8.94,11.7,3.24,12.9,3.69,6.82,0.12,2.3,-1.55,0.47,-5.61,-5.64,-1.44,-1.53,4.92,5.9,5.55
NS(=O)(=O)c1ccc(-c2ccc3c(NC(=O)C4CC4)n[nH]c3c2)cc1,2.04,0.39,1.56,1.61,5.25,0.79,1.74,2.23,-1.61,0.83,-0.38,-1.39,1.78,3,1.18,2.34,2.31,4.83,1.43,7.57
